Results on 26 compounds are retold here after article PMC11062922 (Nature Chemical Biology, 2023).

Read-outs that look alike come from different tables or passages of the source.

Holding throughout (design): species or system human, MV4-11 + K-562 + COLO205 + SK-N-BE2 + OVCAR-8
The subject of one test is CDC42. The note with it: read-out: apparent Kd, compound concentrations: 100 nM and 1000 nM (sheet 'Samples'), n = 1.
The next test relates to CDK6. The note with it: read-out: apparent Kd, n = 1.
The subject of the next test is ICK. The note with it: read-out: apparent Kd, n = 1.
The subject of the next test is PIK3C3. The note with it: read-out: apparent Kd; compound concentrations:100 nM and 1000 nM (sheet 'Samples'); n = 1.
A further test relates to CSNK1G1. The note with it: read-out: apparent Kd; compound concentrations:100 nM and 1000 nM (sheet 'Samples'); n = 1.
The subject of another test is FER. To be noted: read-out: apparent Kd, n = 1.
In the next test the test system is RPS6KA6. To be noted: read-out: apparent Kd, n = 1.
Another test has as its system IKBKE. The note with it: read-out: apparent Kd, compound concentrations: 100 nM and 1000 nM (sheet 'Samples'), n = 1.
The next test concerns MAP4K1. The note with it: read-out: apparent Kd, compound concentrations: 100 nM and 1000 nM (sheet 'Samples'), n = 1.
The subject of a further test is MELK. The note with it: read-out: apparent Kd; compound concentrations: 100 nM and 1000 nM (sheet 'Samples'), CATDS: 9.6320632964756892E-3; n = 1.
A further test deals with ULK3. To be noted: read-out: apparent Kd, n = 1.
In a further test the test system is ATM. To be noted: read-out: apparent Kd; compound concentrations: 100 nM and 1000 nM (sheet 'Samples'), CATDS: 0.104410485471121; n = 1.
The test system of the next test is ERN1. To be noted: read-out: apparent Kd, compound concentrations: 100 nM and 1000 nM (sheet 'Samples'), n = 1.
In a further test the test system is ERN2. The note with it: read-out: apparent Kd, n = 1.
The next test deals with ILK. To be noted: read-out: apparent Kd, n = 1.
For a further test, the system named is VDAC3. To be noted: read-out: apparent Kd, n = 1.
The next test relates to GRK6. To be noted: read-out: apparent Kd; compound concentrations:100 nM and 1000 nM (sheet 'Samples'); n = 1.
The subject of a further test is PRKCQ. The note with it: read-out: apparent Kd, compound concentrations: 100 nM and 1000 nM (sheet 'Samples'), n = 1.
[1] abbreviates: compound concentrations:100 nM and 1000 nM (sheet 'Samples').

As to `Cc1ccc(O)cc1Nc1ccnc2ccc(C(C)(C)C)cc12` [GW856805X], the potency estimated from few doses in the test with CDC42 (CATDS: 2.73171121323963E-2) was 1430 nM. On to `N#Cc1cccc(Nc2nccc(-c3cnn4ncccc34)n2)c1` [GW778894X], for which the potency estimated from few doses in the test with CDK6 (setting [1]) is 1970 nM; in the test on ICK (setting [1]), 1.67 nM; in the test on PIK3C3 it was 994 nM.

Turning to `CC(=O)c1c(-c2ccncc2)[nH]c(-c2ccncc2)c1C` [GW493036X], the potency estimated from few doses in the test with CSNK1G1 was 717 nM. Turning to `CN(C)Cc1ccc(-c2ccc3c(Nc4ccc(Oc5ccccn5)cc4)ccnc3c2)o1` [GW567148X], the potency estimated from few doses in the test with FER (compound concentrations: 100 nM and 1000 nM (sheet 'Samples'), CATDS: 2.46743192274099E-2) was 568 nM; in the test on RPS6KA6 (compound concentrations: 100 nM and 1000 nM (sheet 'Samples'), CATDS: 2.11191304038983E-2), 847 nM. Turning to `COc1cc2ncn(-c3cc(OCCCc4ccccc4)c(C(N)=O)s3)c2cc1OC` [GSK205189A], the potency estimated from few doses was 55.1 nM in the test on FER (setting [1]) and 907 nM in the test with RPS6KA6 (setting [1]).

As for `CNC(=O)c1ccccc1Nc1nc(Nc2cccc(CS(C)(=O)=O)c2)ncc1C.O=CO` [GSK1520489A], the potency estimated from few doses in the test with IKBKE (CATDS: 1.0336564492146301E-2) was 1110 nM; in the test on MAP4K1 (CATDS: 1.32778170160273E-2), 423 nM; with MELK, 1610 nM; in the test with ULK3 (compound concentrations: 100 nM and 1000 nM (sheet 'Samples'), CATDS: 1.2201291111952599E-2) it was 563 nM. Take `CN1CCN(Cc2ccc(-c3ccc4c(Nc5ccc(Oc6ccccn6)cc5)ccnc4c3)o2)CC1` [GW567140X]: in the test with CDC42 (CATDS: 3.5970497134968603E-2), the potency estimated from few doses was 1290 nM.

Regarding `O=S(=O)(CCOCc1ccc(-c2ccc3ncnc(Nc4ccc(OCc5cccc(F)c5)c(Cl)c4)c3c2)o1)c1ccccc1` [GW615311X], the values for the potency estimated from few doses in the test with ATM and with IKBKE (CATDS: 3.0296968888376598E-2) were 179 nM and 1150 nM, respectively. On to `Nc1nc(N)c2nc(-c3ccccc3)[nH]c2n1` [SKF-12778], for which the potency estimated from few doses in the test on CSNK1G1 is 924 nM; in the test with ULK3 (setting [1]), 1140 nM. Take `CC(C)c1nc(-c2cccc(NS(=O)(=O)c3c(F)cccc3F)c2F)c(-c2ccnc(Nc3ccc(N4CCOCC4)nc3)n2)s1` [GSK2008607A]: the potency estimated from few doses was 1650 nM in the test with ERN1 (CATDS: 1.9066828422081999E-2); 926 nM in the test with ERN2 (compound concentrations: 100 nM and 1000 nM (sheet 'Samples'), CATDS: 2.27822446193667E-2). Take `CC(C)c1nc(-c2ccc(F)c(NS(=O)(=O)c3c(F)cccc3F)c2)c(-c2ccnc(Nc3ccc(N4CCOCC4)nc3)n2)s1` [GSK1804250A]: the potency estimated from few doses with ERN2 (setting [1]) was 1120 nM. On to `Cn1cc(-c2ccc3c(c2)CCN3C(=O)Cc2cc(F)cc(C(F)(F)F)c2)c2c(N)ncnc21` [GSK2635225A], for which, in the test with IKBKE (CATDS: 0.14106315772238301), the potency estimated from few doses was 1220 nM.

With `CC(=O)N1CCN(c2ccc(Nc3nccc(-c4sc(C(C)C)nc4-c4cccc(NS(=O)(=O)c5cccc(Cl)c5)c4)n3)cn2)CC1` [GSK1660437A], the potency estimated from few doses with ERN1 (CATDS: 3.4539361157079097E-2) is 2420 nM. `CC(C)c1nc(-c2cccc(NS(=O)(=O)c3c(F)cccc3F)c2)c(-c2ccnc(Nc3ccc(N4CCOCC4)nc3)n2)s1.Cl` [GSK1723980B]: in the test on ERN1 (CATDS: 1.53606700454439E-2), the potency estimated from few doses is 1320 nM. In the case of `CN1CCN(Cc2ccc(NC(=O)Nc3ccc(N(C)c4ccnc(Nc5ccc(CS(C)(=O)=O)cc5)n4)cc3)cc2)CC1.Cl` [GW827654A], in the test on MAP4K1 (CATDS: 4.9471634979456398E-2), the potency estimated from few doses is 557 nM. With `Clc1ccc(-c2nn3ncccc3c2-c2ccnc(Nc3ccccc3)n2)cc1` [GW829055X], the potency estimated from few doses in the test on ILK (compound concentrations: 100 nM and 1000 nM (sheet 'Samples'), CATDS: 5.2015680047351402E-2) is 690 nM; in the test on VDAC3 (compound concentrations: 100 nM and 1000 nM (sheet 'Samples'), CATDS: 4.3121960870331599E-2), 997 nM. As to `Cn1cc(C2=C(c3ccccc3[N+](=O)[O-])C(=O)NC2=O)c2ccccc21` [RO0317753-000], the potency estimated from few doses in the test with ICK (compound concentrations: 100 nM and 1000 nM (sheet 'Samples'), CATDS: 0.27950775870472) is 32.3 nM. As to `Cc1ccc(-n2nc(C(C)(C)C)cc2NC(=O)Nc2ccc(OCCN3CCOCC3)cc2)cc1` [BIRB0876BS], the potency estimated from few doses with GRK6 was 2170 nM; with ILK (setting [1]), 1870 nM.

Turning to `CCCN1CCC(Oc2cc(Nc3nc(Nc4cccc(F)c4C(N)=O)c4cc[nH]c4n3)c(OC)cc2Cl)CC1` [GSK1713088A], the potency estimated from few doses with CDK6 (compound concentrations: 100 nM and 1000 nM (sheet 'Samples'), CATDS: 0.18030383020801999) is 2000 nM. For `Fc1cccc(COc2ccc(Nc3ncncc3C#Cc3ccccc3)cc2Cl)c1` [GW651576X], the potency estimated from few doses with CDC42 (CATDS: 5.6163427913581303E-2) is 1410 nM; in the test on ILK (compound concentrations: 100 nM and 1000 nM (sheet 'Samples'), CATDS: 6.7664406837509503E-2) it was 1010 nM. With `COc1ccc(C2=C(c3cn(C)c4ccccc34)C(=O)NC2=O)cc1OC` [RO3206363-000], the potency estimated from few doses with PRKCQ (CATDS: 0.114661548989235) is 82.8 nM. As for `COc1cc(F)c(F)c(F)c1C(=O)c1cnc(NC2CCN(S(C)(=O)=O)CC2)nc1N` [RO4600703-000], in the test with ICK (setting [1]), the potency estimated from few doses was 246 nM. `NC(=O)c1cccnc1COc1cc(-c2ccc(N3CCOCC3)nc2)cc2ncccc12` [BI01125081]: the results for the potency estimated from few doses in the test with GRK6 and in the test with PIK3C3 were 1700 nM and 1260 nM, respectively. Take `Nc1c(C(=O)c2ccccc2)cnn1-c1ccc(F)cc1` [RO1151246-000]: the potency estimated from few doses with CDK6 (setting [1]) was 2120 nM. For the compound `Fc1ccc(-c2ncn(C3CCNCC3)c2-c2ccnc(Oc3ccc4c(c3)OCO4)n2)cc1` [SB-250715], the potency estimated from few doses with VDAC3 (setting [1]) was 834 nM. In the case of `Fc1ccc(-c2nn3ccccc3c2-c2ccncc2)cc1` [GW434756X], in the test on PRKCQ (CATDS: 6.9749841239759497E-2), the potency estimated from few doses is 1160 nM.
